The results in this text go back to PubChem BioAssay (Tox21).

For assay [1], the target named is Thyrotropin receptor (Homo sapiens) (UniProt P16473). Put plainly: qHTS assay to identify small molecule agonists of the thyroid stimulating hormone receptor (TSHR) signaling pathway (AID 1224843; calls by dose curve; also: nearly all actives have a fitted effect of over 45% in size). The essentials:
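HEK293 cells stably bearing the thyrotropin receptor were plated at 800 cells/well and challenged with compound (30 min, RT). Accumulated cAMP was quantified via cAMP-d2 competing for cryptate-tagged antibody.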
A general note: Quantitative high-throughput screening tests each substance at several concentrations.

Assay [2] can be described thus: qHTS assay to identify small molecule agonists of the hypoxia (HIF-1) signaling pathway - cell viability counter screen (AID 1224844; calls by dose curve; also: nearly all actives have a fitted effect of over 50% in size). The essentials: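 HRE-bla ME-180 cells, 2,000/well in 0.5% dialyzed FBS medium, treated 17 h at 37C with compounds. Viability read in the same wells as the bla reporter, by CellTiter-Glo luminescence after 30 min at room temperature.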

A short description of assay [3]: qHTS assay to identify small molecule agonists of H2AX (AID 1224845; active = well fitted activation curve with a large enough effect in the signal ratio in the repeat runs, not every such curve was filed as active; the % refers to the signal ratio). The essentials:
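Phospho-H2AX Ser139 measured by HTRF (ex 320 nm; em 665 and 620 nm) after 24 hr antibody incubation. Compounds, 15 concentrations, 0.76% DMSO, were applied to CHO-K1 cells for 3hr at 37C before lysis.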

Assay [4] in a line: qHTS assay to identify small molecule agonists of the hypoxia (HIF-1) signaling pathway (AID 1224846; active = well fitted activation curve with a large enough effect in the signal ratio in the repeat runs, not every such curve was filed as active; the % refers to the signal ratio). The essentials:
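HRE-bla ME-180 beta-lactamase reporter cells in medium with 0.5% dialyzed FBS, pre-incubated 5 h then exposed to compounds 17 h at 37C, 5% CO2; reporter induction read with CCF4-AM FRET substrate.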

Assay [5] in a line: qHTS assay to identify small molecule agonists of H2AX - cell viability counter screen (AID 1224847; calls by dose curve;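 also: wild-type CHO-K1 cells; top concentration of the series differs between compounds; nearly all actives have a fitted effect of over 30% in size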). The essentials: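 For this counter screen, overnight-attached CHO-K1 cells received test compounds (15 concentrations, 0.76% DMSO final); 3 hr later at 37C, CellTiter-Glo reagent was added and luminescence recorded after 30 min at room temperature.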
Assay [6] in a line: qHTS RealTime-Glo MT Cell Viability Assay in HepG2 cells - 24 hour (AID 1224867). Also: nearly all actives have a fitted effect of over 50% in size. The essentials:
(§1)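 Cells + NanoLuc/prosubstrate dispensed (600 cells/well) → 5 h at 37 C/5% CO2 → compounds in DMSO transferred → 40 h incubation at 37 C, luminescence read at 0, 8, 16, 24, 32, 40 h.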

Assay [7] in a line: qHTS RealTime-Glo MT Cell Viability Assay in HEK293 cells - 32 hour (AID 1224868). Also: top concentration of the series differs between compounds; nearly all actives have a fitted effect of over 50% in size. The essentials:
(§2)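 Tox21 10K qHTS, HEK293, 600 cells/well, RealTime-Glo reagent co-dispensed with cells; 5 h preincubation, compound by pintool, 37 C, luminescence at 0–40 h.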

Assay [8] can be described thus: A CellTox Green Cytotoxicity Assay to monitor cytotoxicity in HEK293 cells - 0 hour (AID 1224869). Also: nearly all actives have a fitted effect of over 50% in size. The essentials:
(§3)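 HEK293 cells, 600/well, were preincubated 5 hours and then exposed to compounds at 37 C for up to 40 hours. A cell-impermeant cyanine dye staining dead-cell DNA was read by fluorescence at 0, 8, 16, 24, 32 and 40 h time points.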

A short description of assay [9]: qHTS RealTime-Glo MT Cell Viability Assay in HepG2 cells - 40 hour (AID 1224870). Also: nearly all actives have a fitted effect of over 50% in size. The essentials: (§4)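 Real-time viability: cells seeded at 600 per well together with NanoLuc and cell-permeant prosubstrate, compounds added after 5 h incubation. Luminescence tracked at 0, 8, 16, 24, 32 and 40 h of exposure.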
Assay [10] is described as follows: A CellTox Green Cytotoxicity Assay to monitor cytotoxicity in HEK293 cells - 40 hour (AID 1224871). Also: nearly all actives have a fitted effect of over 45% in size. Also: potency is read from the fitted curve at half-maximal effect. The essentials: as §3
A short description of assay [11]: qHTS RealTime-Glo MT Cell Viability Assay in HEK293 cells - 16 hour (AID 1224872). The essentials: as §2
Assay [12] is described as follows: qHTS RealTime-Glo MT Cell Viability Assay in HepG2 cells - 8 hour (AID 1224873). Also: nearly all actives have a fitted effect of over 55% in size. The essentials:
as §4

Assay [13] is described as follows: qHTS RealTime-Glo MT Cell Viability Assay in HEK293 cells - 40 hour (AID 1224874). Also: nearly all actives have a fitted effect of over 50% in size. As to conditions: RealTime-Glo luminescence; max response: active compounds read low. The essentials: (§5)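 600 cells/well were plated with the nonlytic NanoLuc/prosubstrate reagent, pre-incubated 5 h, then given 23 nL of compound in DMSO. Incubation at 37 C for 40 h, with luminescence from viable-cell-reduced substrate read repeatedly from 0 h.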

Assay [14] in a line: A CellTox Green Cytotoxicity Assay to monitor cytotoxicity in HEK293 cells - 24 hour (AID 1224875). Also: series mostly up to about 77 µM; nearly all actives have a fitted effect of over 45% in size. The essentials:
as §3

Assay [15] can be described thus: A CellTox Green Cytotoxicity Assay to monitor cytotoxicity in HepG2 cells - 16 hour (AID 1224876). Also: nearly all actives have a fitted effect of over 45% in size. The essentials: (§6)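 HepG2 cells, 600/well, preincubated 5 h with CellTox Green dye, then exposed to Tox21 compounds in DMSO at 37 C for up to 40 h. Dead-cell DNA fluorescence read at the indicated time point.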
Assay [16] is described as follows: qHTS RealTime-Glo MT Cell Viability Assay in HepG2 cells - 32 hour (AID 1224877). Also: nearly all actives have a fitted effect of over 55% in size. The essentials: as §1
The nature of assay [17]: A CellTox Green Cytotoxicity Assay to monitor cytotoxicity in HepG2 cells - 24 hour (AID 1224878). Also: nearly all actives have a fitted effect of over 45% in size. The essentials:
as §6

A short description of assay [18]: A CellTox Green Cytotoxicity Assay to monitor cytotoxicity in HepG2 cells - 40 hour (AID 1224879). Also: nearly all actives have a fitted effect of over 40% in size. The essentials:
as §6

Assay [19] can be described thus: qHTS RealTime-Glo MT Cell Viability Assay in HEK293 cells - 0 hour (AID 1224880). The essentials: as §5
A short description of assay [20]: qHTS assay to identify small molecule agonists of the estrogen related receptor (ERR) signaling pathway from Tox21 library (AID 1224849; calls by dose curve; also: nearly all actives have a fitted effect of over 15% in size). The essentials:
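ERR reporter cells (NTP line) pre-incubated 6 hours at 37 C, then exposed to compounds for 18 hours at 37 C. ONE-Glo luciferase luminescence was read after 30 minutes at room temperature.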

Where “and” joins values, the source holds several entries; their conditions need not be identical. Identical values can stand only once. Unmarked numbers belong to inactive results. Results filed as inconclusive are left out. Calls of active or inactive are those of the source. Unless noted, calls follow the shape of the dose curve; as a rule, active = well fitted curve in the direction sought with a large enough effect in the repeat runs; inconclusive = weak or mixed curves; inactive = no such curve, though single readings can be large; an effect the other way counts as inactive or inconclusive.
% is scaled to controls: 0 for no effect and ±100 for the full control effect.

Chain of Thyrotropin receptor (Homo sapiens) (P16473 whole entry, looked up): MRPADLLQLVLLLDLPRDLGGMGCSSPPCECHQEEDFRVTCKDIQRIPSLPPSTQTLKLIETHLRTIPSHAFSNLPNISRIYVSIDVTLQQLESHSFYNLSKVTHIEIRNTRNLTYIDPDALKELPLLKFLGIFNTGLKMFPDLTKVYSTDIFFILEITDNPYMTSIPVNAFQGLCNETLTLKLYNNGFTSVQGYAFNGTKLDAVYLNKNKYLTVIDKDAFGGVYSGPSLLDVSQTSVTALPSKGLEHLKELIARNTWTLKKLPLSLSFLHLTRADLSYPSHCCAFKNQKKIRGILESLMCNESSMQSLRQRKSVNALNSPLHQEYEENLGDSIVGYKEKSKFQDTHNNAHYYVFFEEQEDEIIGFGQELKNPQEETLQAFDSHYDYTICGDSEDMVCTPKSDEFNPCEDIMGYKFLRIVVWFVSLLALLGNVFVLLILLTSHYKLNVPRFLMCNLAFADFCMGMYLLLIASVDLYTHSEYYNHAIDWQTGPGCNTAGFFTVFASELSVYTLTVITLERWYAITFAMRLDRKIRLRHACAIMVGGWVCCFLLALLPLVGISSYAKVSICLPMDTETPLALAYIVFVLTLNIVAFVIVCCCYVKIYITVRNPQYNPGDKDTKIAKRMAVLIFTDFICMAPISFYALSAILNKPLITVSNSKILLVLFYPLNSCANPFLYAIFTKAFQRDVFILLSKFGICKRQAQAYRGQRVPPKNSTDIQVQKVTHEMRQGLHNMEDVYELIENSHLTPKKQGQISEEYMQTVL

Regarding `Nc1nc(N)nc(-c2ccccc2)n1`, the compound was classed as inactive in [1], in assay [2], in assay [3], in [4], in assay [5] and in assay [8]. The outcome in assay [9], in assay [15], in assay [16] and in assay [19] was inactive. The Potency result in assay [6], in [7], in assay [10], in [11], in assay [12] and in assay [14] was “inactive” each time. In addition, the Potency result in [17] and in assay [18] was “inactive” throughout. Besides, the max response in assay [13] is -23.1% and 0.641%.
On to `NCCCCCCN`, for which the compound was called inactive in [1], in assay [2], in [3], in [4], in assay [5] and in [20]. The compound was classed as inactive in assay [9], in [15], in assay [16] and in [19]. For the same compound, the Potency entry in assay [6], in assay [7], in assay [10], in assay [11], in assay [12] and in assay [14] was “inactive” each time. In addition, the Potency result in [17] and in assay [18] was “inactive” in each case. The max response in [13] was -0.521% and 1.93%.
Take `C=C(C)[C@H]1CC=C(C)C(=O)C1`: the outcome in assay [1], in assay [2], in assay [3], in [4], in assay [5] and in assay [9] was inactive. Moreover, the result in assay [15], in assay [16] and in [19] was inactive. Further, the Potency result in [6], in assay [10], in [11], in [12], in assay [14] and in assay [17] was “inactive” each time. In addition, the Potency result in assay [18] is “inactive”.
Regarding `CCCCCCC=O`, the compound was classed as inactive in [1], in assay [2], in [3], in [4], in assay [5] and in assay [8]. Further, the compound was called inactive in [9], in [15], in assay [16] and in [19]. Besides, the Potency result in assay [6], in assay [7], in assay [10], in [11], in assay [12] and in assay [14] was “inactive” throughout. Further, the Potency entry in [17] and in assay [18] was “inactive” throughout. For the same compound, the max response in assay [13] is 0.391% and 24.5%.
Turning to `CC1(C)CC(N)CC(C)(CN)C1` (stereo unspecified), the call in assay [1], in [2], in assay [3], in assay [4], in assay [5] and in [8] was inactive. The result in assay [9], in assay [15], in [16] and in assay [19] was inactive. Moreover, the Potency result in assay [6], in assay [7], in assay [10], in [11], in assay [12] and in assay [14] was “inactive” each time. Further, the Potency result in assay [17] and in [18] was “inactive” throughout. Besides, the max response in [13] was -9.67% and 2.41%.
For the compound `CN1C(=O)CC[C@H]1c1cccnc1`, the outcome in [1], in assay [2], in [3], in assay [5], in [8] and in assay [9] was inactive. Further, the outcome in assay [15], in assay [16] and in [19] was inactive. Further, the Potency result in assay [6], in assay [7], in [10], in assay [11], in assay [12] and in assay [14] was “inactive” each time. The Potency entry in assay [17] and in assay [18] was “inactive” each time. In addition, in [13], the max response was 1.45% and 7.43%.
Turning to `C[C@]12CCC(=O)C=C1CC[C@@H]1[C@@H]2[C@@H](O)C[C@@]2(C)[C@H]1CC[C@]2(O)C(=O)CO`, the call in assay [1], in assay [2], in [3], in assay [5] and in assay [15] was inactive. For the same compound, the Potency entry in assay [10], in [14], in assay [17] and in [18] was “inactive” throughout.
On to `c1ccc2c(c1)Cc1ccccc1-2`, for which the outcome in [1], in assay [2], in [3], in [4], in assay [5] and in [8] was inactive. Also, the compound was classed as inactive in [9], in assay [15], in assay [16] and in assay [19]. In addition, the Potency result in assay [6], in assay [11], in assay [12], in assay [17] and in [18] was “inactive” throughout. The Potency in assay [10] was 39.5 µM (active) and 54.9 µM (active). Moreover, the max response in assay [13] is -9.32% and 10%.
